Screening results (PubChem)
An excerpt weighted towards active compounds, which were near 1.7% of everything screened.
Imprint erasure = inducers of genomic imprint erasure in mouse ES cells | mouse ES Peg3-LacZ reporter, beta-gal luminescence, 40 h | Potency, µM (highest dose often 60.7 µM), for the others: top-dose activity change, positive = activation, actives largely listed as activators | 110,000 compounds, 0.02% hits
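Each well holds 300 Peg3LacZ-Neo (maternal) female ES cells incubated 40 h at 37C, 5% CO2. LacZ is measured by BetaGlo luminescence, with AC50 and maximum efficacy derived from dose-response curves.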
p53ts 32C tox = cytotoxicity in p53ts cells at permissive temperature; H1299-p53A138V at 32C, ATP luminescence viability, 24 h; Potency, µM (top dose mostly 46.1 µM), for the others: at the highest dose activity change, negative = cytotoxicity, actives largely listed as cytotoxic; 130,000 compounds, 0.93% hits; AID 924;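 further: 0% = DMSO and -100% = full killing by reference compound; nearly all actives have a fitted effect of over 55% in size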
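Viability by ATPlite luminescence after 24 h compound treatment (up to 46 uM) at the permissive 32C. Cells are H1299 carrying p53 A138V. Scale runs from DMSO basal to 100 uM tamoxifen as full kill; AC50 from Hill fits.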
p53ts 39C tox = kills p53ts cells at the nonpermissive temperature; H1299-p53A138V viability at 39C, ATP luminescence, 24 h; Potency, µM (top dose mostly 46.1 µM), inactives show at the top dose activity change, negative = cell killing, usual class: cytotoxic; 130,000 compounds, 1.5% hits; AID 902; further: on the % scale 0 is the no-effect control and ±100 the full control effect; nearly all actives have a fitted effect of over 55% in size
IkB sig inh = inhibitors of IkB signaling in ABC-DLBCL cells; 110,000 compounds, 0.04% hits; Potency, µM (titrated, usually from 57.1 µM), for inactives: at the top dose IkBa stabilization activation; ABC-DLBCL IkBa-CBG/CBR dual luciferase ratio, 4 h; response scale: scaled: untreated 0%, proteasome inhibitor 100%; active means well fitted curve in the direction sought with a large enough effect in the signal ratio, not every such curve was filed as active; inconclusive means small, poorly fitted or top-dose-only effect, or a change in a side signal; the % refers to the signal ratio;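 further: the direction sought is a rising ratio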
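Curves were fitted separately to fusion (green), unfused (red) and ratio luminescence, then classed by r2, magnitude and activity. Cells: OCI-Ly3, 4 h compound plus doxycycline at 37C; 10 uM MG-132 defined full response.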
An asterisk follows results filed as active; u = inconclusive; x = no result shown; [ ] = dose if it differs, or a comment. Unless noted, the call rests on the fitted dose curve; in most records, active means well fitted curve in the direction sought with a large enough effect; inconclusive means small, poorly fitted or top-dose-only effect, or another doubt; inactive means no such curve, though single readings can be large; an effect the other way counts as inactive or inconclusive. Potency means the concentration at half of the fitted maximal effect.

SMILES	Imprint erasure	p53ts 32C tox	p53ts 39C tox	IkB sig inh
O=C(CCS(=O)(=O)c1nc(-c2ccc3c(c2)OCO3)cc(C(F)(F)F)n1)Nc1ccc(F)cc1F	u	-23.9%	32.1%	u
Cc1ccc(NC(=O)c2ccc3ccccc3n2)nc1	-20.8%	12.6µM*	u	u
O=C1c2ccccc2-c2onc3ccc(NCCCn4ccnc4)c1c23	-31.7%	-27.6%	u	-2.0%
Oc1cc(O)cc(/C=C\c2ccc(O)c(O)c2)c1	x	12.6µM*	u	3.1%
COc1ccc(OC)c2sc(N3CCN(C(=O)C(C)(C)C)CC3)nc12	-7.6%[10.9 µM]	15.8µM*	7.94µM*	-2.5%
COc1ccc(S(=O)(=O)c2c(Nc3ccc(F)cc3)sc(C(=O)c3ccc4c(c3)OCO4)c2N)cc1	-11.7%[10.9 µM]	3.3%	-20.5%	1.8%
COc1ccc(/C=C/C(=O)Nc2ccccc2C(=O)O)cc1OC	-58.7%	u	12.6µM*	x
CCCSc1oc(-c2cccs2)nc1S(=O)(=O)c1ccc(C)cc1	-18.8%[10.9 µM]	1.5%	1.4%	u
COc1ccc(C(=O)COC(=O)c2cccc(NC(=O)c3ccc(OC)c(OC)c3)c2)cc1	-75.2%[10.9 µM]	u	15.8µM*	u
C(=C\c1ccccc1)/CN1CCN(c2ncnc3c2oc2ccccc23)CC1	-84.2%	10µM*	12.6µM*	u
CCN1CCN(c2cc(C)c3cc(NC(=O)c4cc(OC)cc(OC)c4)ccc3n2)CC1	-12.0%[10.9 µM]	u	2.51µM*	-5.1%
Cc1ccc(-c2cc(C(=O)Nc3cc([N+](=O)[O-])ccc3C)no2)cc1F	-5.2%[10.9 µM]	0.5%	-1.7%	u
COc1ccccc1OCCCSc1nc(-c2ccc(C(C)(C)C)cc2)nc2cc(=O)[nH]n12	-8.8%[10.9 µM]	80.9%	14.9%	u
CN(C)CCCNc1cc(N2CCN(C3CCCCC3)CC2)c2noc3c2c1C(=O)c1ccccc1-3	-12.5%[10.9 µM]	-12.0%	20µM*	-0.5%
COc1ccc(-c2cc(C(=O)NCCc3ccccc3)c3c(-c4ccccc4)[nH]nc3n2)cc1OC	-2.8%[10.9 µM]	u	12.6µM*	7.8%
COc1cc(OC)c(-c2cc(C(=O)NCc3ccc(F)cc3)c3c(-c4ccccc4)[nH]nc3n2)cc1OC	11.8%[10.9 µM]	8.91µM*	u	1.2%
CC(=O)c1cccc(NC(=O)Nc2ccc3c(c2)N(C)C(=O)CS3)c1	-14.0%	u	20µM*	u
CC[C@H](C)[C@@H]1O[C@]2(CC[C@@H]1C)C[C@H]1C[C@H](CC=C(C)[C@@H](O[C@H]3C[C@H](OC)[C@H](O[C@H]4C[C@H](OC)[C@H](O)[C@H](C)O4)[C@H](C)O3)[C@@H](C)C=CC=C3CO[C@@H]4[C@@H](O)C(C)=C[C@H](C(=O)O1)[C@@]34O)O2	x	10µM*	5.01µM*	14.4%
OC[C@@H]1O[C@@H](n2cnc3c(NCc4ccco4)ncnc32)[C@H](O)[C@H]1O	x	x	x	3.3%[11.4 µM]
Cc1ccccc1C#N	-5.6%	14.0%[1.84 µM]	4.2%	-1.3%
O=C(Nc1ccc(N2CCCCC2)cc1)c1ccc(F)cc1	-82.7%	7.94µM*	u	1.2%
CN(C)c1ccc(/C=C(\C#N)c2nc3ccccc3c(=O)[nH]2)cc1	-5.7%[10.9 µM]	0.316µM*	0.316µM*	u
CCn1c(=O)c(C(=O)Nc2ccc(C(C)=O)cc2)nc2ccccc21	2.1%[10.9 µM]	10µM*	12.6µM*	2.0%
Cc1ccc(CNC(=O)c2cccc(Nc3nc4ccccc4n4nnnc34)c2)cc1	-3.5%[10.9 µM]	u	6.31µM*	u
CCSc1ncc(Cl)c(C(=O)Nc2ccc(S(=O)(=O)N(C)c3ccccc3)cc2)n1	-17.9%[10.9 µM]	6.4%	-13.4%	-0.7%
SMILES	Imprint erasure	p53ts 32C tox	p53ts 39C tox	IkB sig inh
O=C(Nc1ccc(N2CCOCC2)cc1)c1ccncc1	x	-7.5%	11.1%	x
CCCCCCCCCCCCCCCCCCOC[C@@H](COP(=O)([O-])OCC[N+](C)(C)C)OC	x	1.6%	14.8%	-2.2%
CCOc1ccc(N/C=C/C(=O)c2ccccc2)c([N+](=O)[O-])c1	x	x	5.62µM*	x
CCCC[C@@H]1CN2[C@H](c3ccc(Br)cc3)[C@@H](C)CC[C@H]2C(=O)O1	x	3.8%[9.22 µM]	7.2%[9.22 µM]	x
O=c1cc(-c2ccccc2O)oc2c(O)c(O)ccc12	2.4%	-11.0%	-16.2%	4.5%[11.4 µM]
COC(=O)/C=C/S(=O)(=O)c1ccc(NC(C)=O)cc1	-33.8%	u	u	u
COc1ccc2nc(NCc3ccccc3)[nH]c2c1	-26.1%	u	u	3.3%
CCc1ccccc1NS(=O)(=O)c1ccc2oc(=O)c3ncn(C)c3c2c1	3.2%[10.9 µM]	-15.5%	-9.6%	1.0%
Clc1ccccc1OCc1nc(-c2ccccn2)no1	-76.8%	u	u	u
CC(=O)Nc1cccc(NC(=O)c2cc3ccccc3o2)c1	-83.6%	12.6µM*	6.31µM*	u
Cn1nnnc1SCc1ccc(C(=O)Nc2nccs2)cc1	-39.7%	u	5.01µM*	-1.0%
Cc1ccc2nc(-c3cccnc3)c(Nc3ccc(C(C)C)cc3)n2c1	-7.5%[10.9 µM]	3.4%	-13.4%	2.5%
COc1ccccc1Nc1c2c(nc3ccc(NC(=O)c4cccc(F)c4)cc13)CCCC2	-37.8%[10.9 µM]	10µM*	5.01µM*	-1.1%
COc1ccc(C(=O)Nc2ccc(OC)c(OC)c2)cc1	-54.1%	u	u	-0.2%
O=C(O)c1cc2c(cc1S(=O)(=O)O)[C@H]1[C@@H](C3[C@H]2[C@@]2(Cl)C(Cl)=C(Cl)C3(Cl)C2(Cl)Cl)[C@]2(Cl)C(Cl)=C(Cl)C1(Cl)C2(Cl)Cl (stereo partly specified)	3.3%[10.9 µM]	x	x	x
Cc1ccc(O)c(NC(=O)CCS(=O)(=O)c2nc(-c3cccs3)cc(C(F)(F)F)n2)c1	23.5%[10.9 µM]	u	u	u
c1ccc(Nc2nc(-c3cccnc3)cs2)nc1	-80.9%	u	15.8µM*	u
CCOC(=O)NC(=O)CSc1nc(C)cc(C)c1C#N	x	5.01µM*	6.31µM*	-2.4%
Cc1ccc(Nc2ncnc3c2nc2n3CCCC2)c(Br)c1	x	10µM*	x	x
CC(=O)N1CCc2cc(NC(=O)c3ccc(C)cc3)ccc21	-9.2%	6.31µM*	10µM*	-2.3%
CCOc1ccc(N2Cc3ccccc3C2)cc1	-60.9%	12.6µM*	u	0.9%
Cc1nn(Cc2ccc(Cl)cc2Cl)c(C)c1NC(=O)CCl	x	17.8µM*	5.62µM*	x
Cc1cc(N2CCN(C)CC2)nc2ccc(NC(=O)Nc3ccccc3Cl)cc12	-8.7%[10.9 µM]	10µM*	12.6µM*	u
O=C(Nc1ccccn1)c1ccc2ccccc2n1	-83.0%	15.8µM*	15.8µM*	u
CCOC(=O)c1ccc(NC(=O)CC2SCCNC2=O)cc1 (stereo unspecified)	16.7%	12.6µM*	12.6µM*	-4.0%
NC(=O)Nc1nc2ccccc2[nH]1	3.5%	10.5%[1.84 µM]	6.4%	-1.3%
CC(C)c1ccc(Nc2c(-c3ccccc3O)nc3cnccn23)cc1	-6.7%[10.9 µM]	u	5.01µM*	u
